The values below come from PubChem BioAssay.

Molecules are shown by their SMILES. Records with an inconclusive call do not appear. Active and inactive are the calls of the source.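 The calls were made as follows, unless noted: active = percent response above 42, roughly 3 SD of non-fluorescent test compounds; inactive = the rest.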

Assay [1] in a line: yeast TOR pathway RPL19A-GFP modulators, primary screen, cell-based, S. cerevisiae, multiplex flow cytometry (AID 1862; in the data active = percent of DMSO control GFP below about 86%;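 also: lower values mimic rapamycin by blocking the RPL19A rise seen in DMSO cells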). Particulars: S. cerevisiae RPL19A-GFP strain, flow cytometry fluorescence, 3 h; at 10 µM; stronger effect = lower value.
A short description of assay [2]: modulators of MEP2-GFP levels in yeast, primary screen, S. cerevisiae, multiplex flow cytometry (AID 1867;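 active = GFP response, as percent of the DMSO control, above the screen-wide mean plus 3 SD, about 139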;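 also: median GFP channel fluorescence of barcode-gated MEP2-GFP cells measured by flow cytometry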). Particulars: S. cerevisiae MEP2-GFP strain, 3 h, at 10 µM, stronger effect = higher value, 100% means same as DMSO wells.
Assay [3] can be described thus: modulators of CIT2-GFP expression in yeast, primary screen, S. cerevisiae, GFP fusion, multiplex flow cytometry (AID 1870;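 active = percent response above a set limit, the screen-wide mean plus 3 SD, cut at about 130% in these data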;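 also: barcoded CIT2-GFP strain pooled with four other GFP strains with rapamycin as positive control; median GFP fluorescence per well over plate mean of DMSO wells so 100% = DMSO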). Particulars: 3 h, at 10 µM, stronger effect = higher value.
The nature of assay [4]: modulators of LAP4-GFP expression in yeast, primary screen, S. cerevisiae, multiplex flow cytometry (AID 1873;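 active = GFP signal, as percent of the solvent control, above the screen mean plus 3 SD, about 149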). Particulars: 3 h, at 10 µM, stronger effect = higher value.
Assay [5] is described as follows: modulators of AGP1-GFP expression in yeast TOR pathway, primary screen, cell-based, multiplex flow cytometry, S. cerevisiae (AID 1887;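 active = GFP signal above the screen-wide mean plus 3 SD, that is over about 124.5% of the solvent control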;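 also: AGP1-GFP fusion strain of S. cerevisiae within a five-strain barcoded multiplex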). Particulars: 3 h, at 10 µM, stronger effect = higher value.
Assay [6] can be described thus: inhibitors of CD8+ T cell-vesicle binding, pilot screen, LFA-1/ICAM-1 modulator project, MLPCN validation set, flow cytometry (AID 2523;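 active = response below a set limit, under 55% cells CD8-positive and vesicle-bound, and CD8 cells' 90th-percentile brightness under 279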;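 as to vesicle binding response: mean PE anti-B7-1 fluorescence of CD8+ cells relative to row control; 100% = QL9-loaded vesicles with DMSO vehicle in the same plate row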). Particulars: 2C mouse CD8+ T cells, at 7 µM, stronger effect = lower value; double positive events: measured here: CD8+/vesicle+ event percentage.
The target of assay [7] is Integrin beta-1 (Homo sapiens) + Integrin alpha-4 (Homo sapiens) (UniProt P13612+P05556). Kind of assay: inhibition of HUTS-21 binding to VLA-4, pilot screen, VLA-4 allosteric modulator project, U937 cells, HUTS-21 mAb, flow cytometry, validation set (AID 2674;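 active = inhibition above 50%, about 3 SD of the validation set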;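 also: antibody binding induced by the VLA-4 ligand LDV present at three times its Kd; 0% = LDV ligand with antibody and no compound and 100% = antibody without LDV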). The following applies: HUTS-21 LIBS mAb binding, at 6.7 µM, stronger effect = higher value, binding induced by LDV ligand.

A short description of assay [8]: superoxide lowering in aged yeast cells, pilot screen, validation compound set (AID 2706;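 active = superoxide response below 65% of plate, a cut near 3 SD across the whole screen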;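 also: yeast exposed to compound for one week at 30 degrees C before staining; 100% = mean of all compound wells on the same plate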). The following applies: S. cerevisiae aging, superoxide DHE fluorescence; at 10 µM; stronger effect = lower value.
The target of assay [9] is Beta-adrenergic receptor kinase 1 (Homo sapiens) (UniProt P25098). Kind of assay: GRK2 binders displacing RNA aptamer, biochemical, validation, human GRK2, bead flow cytometry (AID 488806;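 active = aptamer binding inhibition above 30%, about 3 SD of noise from non-fluorescent compounds; inactive = inhibition at or below 30%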). Particulars: bead-bound GRK2, FAM-aptamer displacement, at 10 µM, stronger effect = higher value.
The target in assay [10] is Beta-2 adrenergic receptor (Homo sapiens) (UniProt P07550). Kind of assay: beta2AR agonists driving receptor internalization, pilot screen, cell-based, FAP fluorogen, flow cytometry, validation set (AID 504459).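 Also: agonist-driven loss of surface beta2AR via internalization measured by FAP dye flow cytometry.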 The following applies: Am2.2-beta2AR cells, FAP surface receptor flow cytometry; at 10 µM; stronger effect = higher value.
The target of assay [11] is AP-2 complex subunit beta (Homo sapiens) (UniProt P63010). Description: inhibitors of arrestin peptide binding to AP2, pilot screen, biochemical, validation set, GST-AP2 beads, flow cytometry (AID 504541;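 active = inhibition above 54%, about 3 SD of non-fluorescent compounds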;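 also: AP2 carries R879A mutation and is captured from E. coli lysate; bead-bound FITC arrestin peptide fluorescence measuring arrestin peptide binding to AP2; 0% = DMSO wells and 100% = excess unlabeled arrestin peptide control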). The following applies: FITC arrestin peptide, at 10 µM, stronger effect = higher value, AP2 beta2 appendage fragment, R879A mutant.
A short description of assay [12]: yeast V-ATPase proton transport modulators, S. cerevisiae, pHLuorin, HTS validation (AID 504600; in the data active = response above about 15%;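 also: plate controls were DMSO for no effect and reference compound for full effect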). The following applies: S. cerevisiae pHLuorin cytosolic pH, at 10 µM, stronger effect = higher value.
Assay [13] relates to anti-desmoglein-3 scFv antibody binding to human DSG3. Description: inhibitors of anti-DSG3 scFv binding to DSG3, pilot screen, biochemical, validation compound set, bead-based, flow cytometry (AID 588368;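 active = binding below the plate cutoff, the plate median minus 3 SD, with a reading above zero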;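 also: signal is the median channel fluorescence of bead-bound GFP antibody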). The following applies: Protein G beads, DSG3-Fc, scFv-GFP binding, at 10 µM, stronger effect = lower value.
The nature of assay [14]: inhibitors of fungal efflux pumps CDR1, CDR2, MDR1, pilot screen, validation compound set, multiplex, phenotypic (AID 588506;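 active = efflux inhibition above 0.42, the validation set average plus 4 SD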;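 also: Nile Red retained in cells so higher fluorescence means more efflux inhibition; 0 = negative control wells and 1 = enniatin B 25 µM full block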). The following applies: S. cerevisiae pump-expressing triplex, Nile Red efflux flow cytometry; at 10 µM; stronger effect = higher value; the pumps come from Candida albicans.
Assay [15] deals with ATP-binding cassette sub-family B member 6 (Homo sapiens) (UniProt Q9NP58). Kind of assay: ABCB6 transporter inhibitors, pilot screen, K562-ABCB6 cells, flow cytometry, validation set (AID 588550;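 active = inhibition above the screen-wide mean plus 3 SD, about 51%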;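 also: 0% = DMSO wells and 100% = benzethonium chloride 70 µM positive control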). Particulars: K562-ABCB6 porphyrin accumulation, 1 h, at 10 µM, stronger effect = higher value.
A short description of assay [16]: promoters of myeloid differentiation in arrested cells, primary screen, cell-based, GFP/MAC1 double positive, flow cytometry, validation set (AID 588685;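 active = differentiation response of at least 50%, scaled between solvent and reference control, from cells with both markers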;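 also: compound exposure lasts four days before antibody staining and flow analysis; 0% = DMSO wells and 100% = 5 µM fulvestrant positive control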). The following applies: ER-HoxA9 marrow cells, stronger effect = higher value, normalized: vehicle 0, fulvestrant 100.

Chain of AP-2 complex subunit beta (Homo sapiens) (P63010 whole entry, looked up, the tested form may be a part, one chain of several): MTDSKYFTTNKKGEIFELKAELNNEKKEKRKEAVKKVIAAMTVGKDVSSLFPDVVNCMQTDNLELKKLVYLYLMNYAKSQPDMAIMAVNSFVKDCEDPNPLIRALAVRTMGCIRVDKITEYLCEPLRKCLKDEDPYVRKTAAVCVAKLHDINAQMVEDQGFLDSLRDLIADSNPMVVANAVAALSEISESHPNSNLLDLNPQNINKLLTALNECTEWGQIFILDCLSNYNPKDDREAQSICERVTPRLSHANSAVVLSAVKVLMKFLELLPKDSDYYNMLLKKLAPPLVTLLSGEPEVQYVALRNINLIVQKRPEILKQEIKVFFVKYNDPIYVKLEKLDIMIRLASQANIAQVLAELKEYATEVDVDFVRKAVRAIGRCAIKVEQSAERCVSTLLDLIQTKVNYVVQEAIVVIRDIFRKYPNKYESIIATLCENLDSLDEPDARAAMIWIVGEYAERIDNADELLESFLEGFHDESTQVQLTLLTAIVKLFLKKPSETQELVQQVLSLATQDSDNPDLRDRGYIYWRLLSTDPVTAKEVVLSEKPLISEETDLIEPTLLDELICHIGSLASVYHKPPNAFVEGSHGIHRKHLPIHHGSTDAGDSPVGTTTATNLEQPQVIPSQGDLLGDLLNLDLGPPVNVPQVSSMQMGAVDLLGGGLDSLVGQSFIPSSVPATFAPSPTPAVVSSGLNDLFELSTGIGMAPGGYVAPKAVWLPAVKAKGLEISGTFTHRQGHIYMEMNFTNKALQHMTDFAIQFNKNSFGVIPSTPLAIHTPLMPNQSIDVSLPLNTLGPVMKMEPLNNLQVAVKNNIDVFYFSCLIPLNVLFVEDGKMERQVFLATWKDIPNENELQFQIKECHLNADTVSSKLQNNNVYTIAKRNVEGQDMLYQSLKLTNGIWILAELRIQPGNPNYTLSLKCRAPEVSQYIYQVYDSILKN
Chain of Beta-adrenergic receptor kinase 1 (Homo sapiens) (P25098 whole entry, looked up): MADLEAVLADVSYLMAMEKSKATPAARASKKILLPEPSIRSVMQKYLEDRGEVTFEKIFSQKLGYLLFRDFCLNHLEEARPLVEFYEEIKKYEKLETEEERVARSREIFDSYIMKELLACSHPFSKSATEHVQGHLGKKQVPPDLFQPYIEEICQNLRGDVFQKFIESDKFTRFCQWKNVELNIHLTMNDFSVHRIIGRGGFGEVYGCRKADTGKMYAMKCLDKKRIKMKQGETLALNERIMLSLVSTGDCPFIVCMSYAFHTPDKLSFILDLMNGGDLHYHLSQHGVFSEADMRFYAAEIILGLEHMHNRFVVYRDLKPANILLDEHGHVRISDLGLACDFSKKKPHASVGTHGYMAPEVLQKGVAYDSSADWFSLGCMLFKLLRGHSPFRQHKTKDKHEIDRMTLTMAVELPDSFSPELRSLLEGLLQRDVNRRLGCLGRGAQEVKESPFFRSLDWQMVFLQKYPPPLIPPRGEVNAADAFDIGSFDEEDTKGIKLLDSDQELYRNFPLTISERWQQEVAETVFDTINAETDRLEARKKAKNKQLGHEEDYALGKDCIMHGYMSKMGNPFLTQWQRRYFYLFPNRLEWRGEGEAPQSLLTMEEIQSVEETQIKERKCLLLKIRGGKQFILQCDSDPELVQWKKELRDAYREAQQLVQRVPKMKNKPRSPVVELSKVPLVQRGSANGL
Chain of Beta-2 adrenergic receptor (Homo sapiens) (P07550 whole entry, looked up): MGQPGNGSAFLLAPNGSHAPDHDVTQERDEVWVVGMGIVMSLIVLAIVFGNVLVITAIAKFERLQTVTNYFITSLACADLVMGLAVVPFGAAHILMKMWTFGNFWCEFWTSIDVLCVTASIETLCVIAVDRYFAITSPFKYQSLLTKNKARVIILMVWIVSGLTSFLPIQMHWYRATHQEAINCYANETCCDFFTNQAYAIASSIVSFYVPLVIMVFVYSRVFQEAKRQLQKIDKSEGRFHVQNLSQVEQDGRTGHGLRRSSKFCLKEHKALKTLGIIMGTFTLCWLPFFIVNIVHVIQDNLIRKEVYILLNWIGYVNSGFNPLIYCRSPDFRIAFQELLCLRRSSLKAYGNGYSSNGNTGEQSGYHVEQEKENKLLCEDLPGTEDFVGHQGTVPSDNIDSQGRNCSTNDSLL
Chain of Integrin beta-1 (Homo sapiens) + Integrin alpha-4 (Homo sapiens) (P05556 whole entry, looked up): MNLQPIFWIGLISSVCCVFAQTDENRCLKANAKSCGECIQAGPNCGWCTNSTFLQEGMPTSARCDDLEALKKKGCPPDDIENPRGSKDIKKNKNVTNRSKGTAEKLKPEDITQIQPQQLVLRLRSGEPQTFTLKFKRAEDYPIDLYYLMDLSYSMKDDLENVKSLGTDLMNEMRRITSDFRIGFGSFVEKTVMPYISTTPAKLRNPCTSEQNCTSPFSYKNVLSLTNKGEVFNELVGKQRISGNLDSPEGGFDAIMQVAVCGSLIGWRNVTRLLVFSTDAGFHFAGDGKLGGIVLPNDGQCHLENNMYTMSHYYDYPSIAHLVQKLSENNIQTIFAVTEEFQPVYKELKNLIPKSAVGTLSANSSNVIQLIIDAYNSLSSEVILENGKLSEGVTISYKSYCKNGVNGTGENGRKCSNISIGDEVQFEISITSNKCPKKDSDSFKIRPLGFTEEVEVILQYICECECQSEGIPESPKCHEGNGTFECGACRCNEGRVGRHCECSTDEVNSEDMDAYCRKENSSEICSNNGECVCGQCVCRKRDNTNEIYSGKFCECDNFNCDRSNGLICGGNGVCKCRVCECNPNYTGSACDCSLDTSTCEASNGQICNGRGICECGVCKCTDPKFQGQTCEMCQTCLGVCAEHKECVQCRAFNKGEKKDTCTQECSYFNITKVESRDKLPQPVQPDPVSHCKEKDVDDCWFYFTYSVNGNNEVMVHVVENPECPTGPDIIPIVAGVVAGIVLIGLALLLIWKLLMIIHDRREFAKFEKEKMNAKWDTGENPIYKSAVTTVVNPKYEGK
Chain of Integrin beta-1 (Homo sapiens) + Integrin alpha-4 (Homo sapiens) (P13612 whole entry, looked up): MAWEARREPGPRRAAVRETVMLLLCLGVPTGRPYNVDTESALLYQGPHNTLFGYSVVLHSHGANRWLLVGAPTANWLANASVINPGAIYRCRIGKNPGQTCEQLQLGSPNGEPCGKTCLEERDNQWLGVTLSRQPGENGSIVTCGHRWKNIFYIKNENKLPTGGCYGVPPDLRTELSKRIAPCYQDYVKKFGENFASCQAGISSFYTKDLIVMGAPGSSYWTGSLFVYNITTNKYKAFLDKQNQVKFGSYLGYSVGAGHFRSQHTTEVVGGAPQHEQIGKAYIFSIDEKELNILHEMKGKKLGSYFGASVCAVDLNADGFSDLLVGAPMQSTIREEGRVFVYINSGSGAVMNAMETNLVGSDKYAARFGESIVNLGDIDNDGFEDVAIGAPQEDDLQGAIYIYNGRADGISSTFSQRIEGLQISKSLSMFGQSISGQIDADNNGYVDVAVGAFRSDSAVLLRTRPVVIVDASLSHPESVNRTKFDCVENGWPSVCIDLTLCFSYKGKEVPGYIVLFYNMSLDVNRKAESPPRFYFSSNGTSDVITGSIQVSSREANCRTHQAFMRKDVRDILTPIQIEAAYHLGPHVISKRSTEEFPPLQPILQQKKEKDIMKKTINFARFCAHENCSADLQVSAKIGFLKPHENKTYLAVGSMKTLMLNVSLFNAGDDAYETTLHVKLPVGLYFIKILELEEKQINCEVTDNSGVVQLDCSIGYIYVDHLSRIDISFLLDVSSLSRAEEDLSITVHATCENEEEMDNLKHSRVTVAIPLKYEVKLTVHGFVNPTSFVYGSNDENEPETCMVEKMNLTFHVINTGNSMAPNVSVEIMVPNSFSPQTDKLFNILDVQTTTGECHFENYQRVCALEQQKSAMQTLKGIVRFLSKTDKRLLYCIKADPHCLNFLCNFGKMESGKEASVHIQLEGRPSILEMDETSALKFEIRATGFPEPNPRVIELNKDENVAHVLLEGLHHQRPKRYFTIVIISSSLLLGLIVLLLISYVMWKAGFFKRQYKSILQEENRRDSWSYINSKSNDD
Chain of ATP-binding cassette sub-family B member 6 (Homo sapiens) (Q9NP58 whole entry, looked up): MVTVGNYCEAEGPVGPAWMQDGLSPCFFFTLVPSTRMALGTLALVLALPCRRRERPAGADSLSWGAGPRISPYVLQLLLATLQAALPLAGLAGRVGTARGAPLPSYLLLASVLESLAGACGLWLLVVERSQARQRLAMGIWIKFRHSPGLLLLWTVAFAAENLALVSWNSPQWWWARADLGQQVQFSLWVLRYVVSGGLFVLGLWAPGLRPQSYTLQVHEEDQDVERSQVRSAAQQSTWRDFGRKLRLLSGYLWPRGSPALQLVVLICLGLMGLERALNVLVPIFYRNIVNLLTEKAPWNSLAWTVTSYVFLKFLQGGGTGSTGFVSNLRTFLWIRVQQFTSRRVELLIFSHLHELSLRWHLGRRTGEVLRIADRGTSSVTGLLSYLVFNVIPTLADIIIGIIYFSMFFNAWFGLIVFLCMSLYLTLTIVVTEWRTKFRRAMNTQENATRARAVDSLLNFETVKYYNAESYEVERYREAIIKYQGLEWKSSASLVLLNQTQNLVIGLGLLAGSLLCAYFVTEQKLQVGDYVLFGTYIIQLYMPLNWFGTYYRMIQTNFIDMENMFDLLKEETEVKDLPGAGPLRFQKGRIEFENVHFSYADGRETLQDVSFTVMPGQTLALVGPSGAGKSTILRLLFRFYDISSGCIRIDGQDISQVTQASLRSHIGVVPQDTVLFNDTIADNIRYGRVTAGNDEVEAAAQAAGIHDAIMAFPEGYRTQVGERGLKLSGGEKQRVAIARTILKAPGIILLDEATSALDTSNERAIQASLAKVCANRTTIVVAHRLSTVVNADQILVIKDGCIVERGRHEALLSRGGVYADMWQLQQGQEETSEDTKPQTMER

Consider `COc1ccc2[nH]cc(C3N4CC5(C)CN3CC(C)(C4)C5=O)c2c1` (stereo not given), for which the percent of DMSO control GFP in assay [1] is 103% (inactive). The GFP response vs DMSO in [2] and in assay [4] was 103% (inactive) in each case. Also, the percent response of DMSO control in assay [3] was 107% (inactive). Further, in assay [5], the GFP response, % of DMSO was 107% (inactive). Further, the double positive events in [6] is 59.2%. In addition, the vesicle binding response in [6] was 138% (inactive). Moreover, the figures for the inhibition in [7], in [11] and in [15] were 9.63% (inactive), 10.8% (inactive) and 2% (inactive), respectively. In addition, the superoxide response (% of plate) in [8] was 105% (inactive). Moreover, in [9], the aptamer binding inhibition is -2% (inactive). For the same compound, the response in assay [10] was -5.37% (inactive); in assay [12], 1.5% (inactive). In addition, in assay [13], the binding (% of control) is 101% (inactive). Moreover, in assay [14], the efflux inhibition (fraction of control) is -0.08 (inactive). Also, the differentiation response in assay [16] was -11.9% (inactive).
For `CCOCCn1c(C(C)O)nc2ccccc21` (stereo not given), in [1], the percent of DMSO control GFP was 105% (inactive). Moreover, the results for the GFP response vs DMSO in assay [2] and in assay [4] were 96.2% (inactive) and 98% (inactive), respectively. In [3], the percent response of DMSO control was 111% (inactive). Also, in assay [5], the GFP response, % of DMSO is 104% (inactive). Further, in assay [6], the double positive events came out at 62.6%. In assay [6], the vesicle binding response is 278% (inactive). For the same compound, the inhibition in assay [7] is 20.3% (inactive); in assay [11], -8.14% (inactive); in [15] it was -3% (inactive). For the same compound, the superoxide response (% of plate) in assay [8] is 89.7% (inactive). Further, in assay [9], the aptamer binding inhibition is 1% (inactive). Also, the response was -7.33% (inactive) in assay [10] and 4.51% (inactive) in assay [12]. In [13], the binding (% of control) is 95.3% (inactive). Besides, in [14], the efflux inhibition (fraction of control) is 0.02 (inactive). Besides, the differentiation response in assay [16] is 7.09% (inactive).
For `NS(=O)(=O)c1ccc(CCNC(=O)C2CCCN2C(=O)OCc2ccccc2)cc1` (stereo not given), the percent of DMSO control GFP in assay [1] is 97.2% (inactive). Further, the GFP response vs DMSO is 109% (inactive) in assay [2] and 77.6% (inactive) in assay [4]. In assay [3], the percent response of DMSO control is 112% (inactive). The GFP response, % of DMSO in [5] is 103% (inactive). Besides, the double positive events in assay [6] was determined as 52.2%. For the same compound, in assay [6], the vesicle binding response was 214% (inactive). Also, the inhibition was 1.61% (inactive) in assay [7], -5.77% (inactive) in assay [11] and 11% (inactive) in [15]. In addition, the superoxide response (% of plate) in assay [8] is 110% (inactive). Moreover, in [9], the aptamer binding inhibition is -8% (inactive). Also, the response in assay [10] was -16.9% (inactive); in assay [12], 2.16% (inactive). Also, the binding (% of control) in assay [13] is 104% (inactive). In addition, in assay [14], the efflux inhibition (fraction of control) is 0.19 (inactive). For the same compound, the differentiation response in assay [16] was 3.28% (inactive).
As to `CCn1nc(C(=O)O)c(=O)c2cc3c(cc21)OCO3`, in assay [1], the percent of DMSO control GFP is 103% (inactive). Further, the GFP response vs DMSO in assay [2] is 104% (inactive); in [4], 90.7% (inactive). Besides, the percent response of DMSO control in [3] is 104% (inactive). In addition, the GFP response, % of DMSO in [5] was 98.3% (inactive). In assay [6], this compound came in with a double positive events of 55.1%. The vesicle binding response in assay [6] is 726% (inactive). Besides, the inhibition in assay [7] was 14.1% (inactive); in assay [11], -8.41% (inactive); in assay [15], -8% (inactive). Besides, in assay [8], the superoxide response (% of plate) is 92.7% (inactive). Besides, the aptamer binding inhibition in assay [9] was 2% (inactive). In addition, the response in [10] was -7.41% (inactive); in assay [12] it was 61.9% (active). The binding (% of control) in assay [13] was 98.4% (inactive). In addition, the efflux inhibition (fraction of control) in [14] was -0.1 (inactive). In assay [16], the differentiation response was 13.9% (inactive).
Consider `COc1ccc2cc(C3(C)NC(=O)NC3=O)ccc2c1` (stereo not given), for which the percent of DMSO control GFP in assay [1] is 95.8% (inactive). The GFP response vs DMSO in assay [2] is 116% (inactive); in [4], 117% (inactive). Moreover, in assay [3], the percent response of DMSO control is 87.2% (inactive). In assay [5], the GFP response, % of DMSO was 99.7% (inactive). In assay [6], the double positive events was determined as 60.5%. In addition, the vesicle binding response in [6] is 147% (inactive). Further, the inhibition is -9.98% (inactive) in assay [7], -3.7% (inactive) in assay [11] and 8% (inactive) in assay [15]. Further, the superoxide response (% of plate) in assay [8] is 104% (inactive). For the same compound, the aptamer binding inhibition in [9] is 2% (inactive). The values for the response in assay [10] and in [12] were 2.16% (inactive) and -5.94% (inactive), respectively. Further, in assay [13], the binding (% of control) is 99.7% (inactive). Also, in assay [14], the efflux inhibition (fraction of control) was -0.06 (inactive). Further, in assay [16], the differentiation response was 7.2% (inactive).
